Consider five molecules from PubChem BioAssay.

Test [1] concerns Plasmodium falciparum Sir2 (PF13_0152, Sir2A). Briefly: Plasmodium falciparum Sir2A binding compounds – biochemical, small-molecule microarray, 635 nm fluorescence, primary screen (AID 1098).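 Note: score merges spot fluorescence intensity with its signal-to-noise ratio.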 To be noted: fluorescence 635 nm, higher = more signal.
Test [2] in a line: probe aDKK1 binding to arrayed compounds – biochemical, biotinylated probe, 635/667 nm fluorescence, primary screen (AID 1099).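 Note: score merges 667nm spot fluorescence with signal to noise across triplicate slides.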 To be noted: small-molecule microarray, higher = more signal.
A short description of test [3]: probe aCHRDL2 binding to arrayed compounds – biochemical, biotinylated probe, 635/667 nm fluorescence, primary screen (AID 1100). To be noted: small-molecule microarray, higher = more signal.
Test [4] can be described thus: change in splice reporter luminescence, either direction, cell-based, HEK293, spliceosome inhibition project, primary screen (AID 1101).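 Note: HEK293 cells carrying a splicing-competent luciferase reporter gene; test concentration not given here.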 The following applies: HEK293 splicing luciferase reporter, 24 h, higher = more signal, called active from +8 up or from −8 down. (A reporter such as luciferase makes a cellular process visible.)
The target of test [5] is Fibroblast growth factor 10 (Homo sapiens) (UniProt O15520). Briefly: compounds binding fibroblast growth factor 10 – biochemical, small-molecule microarray, 635 nm fluorescence, primary screen (AID 1102). To be noted: FGF10 binding, fluorescence 635 nm, higher = more signal.
Chain of Fibroblast growth factor 10 (Homo sapiens) (O15520 whole entry, looked up): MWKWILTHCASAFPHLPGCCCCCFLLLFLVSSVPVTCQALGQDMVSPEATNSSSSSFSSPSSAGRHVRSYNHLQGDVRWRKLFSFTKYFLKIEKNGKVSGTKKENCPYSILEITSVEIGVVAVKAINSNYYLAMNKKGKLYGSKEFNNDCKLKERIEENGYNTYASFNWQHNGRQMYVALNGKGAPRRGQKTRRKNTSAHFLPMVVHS
Test [6] relates to glycogen synthase kinase-3 (GSK3A per assay name; protocol says GSK3B). Briefly: compounds binding glycogen synthase kinase-3 – biochemical, small-molecule microarray, 635 nm fluorescence, GSK3A, primary screen (AID 1103). Note: the record names both GSK3A and GSK3B. To be noted: fluorescence 635 nm, higher = more signal.
In test [7] the target is Epidermal growth factor receptor (Homo sapiens) (UniProt P00533). Briefly: compounds binding epidermal growth factor receptor – biochemical, small-molecule microarray, 635 nm fluorescence, primary screen (AID 1104).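 Note: score merges 667 nm emission intensity with spot signal to noise over triplicate slides.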 To be noted: EGFR binding, higher = more signal.
Chain of Epidermal growth factor receptor (Homo sapiens) (P00533 whole entry, looked up): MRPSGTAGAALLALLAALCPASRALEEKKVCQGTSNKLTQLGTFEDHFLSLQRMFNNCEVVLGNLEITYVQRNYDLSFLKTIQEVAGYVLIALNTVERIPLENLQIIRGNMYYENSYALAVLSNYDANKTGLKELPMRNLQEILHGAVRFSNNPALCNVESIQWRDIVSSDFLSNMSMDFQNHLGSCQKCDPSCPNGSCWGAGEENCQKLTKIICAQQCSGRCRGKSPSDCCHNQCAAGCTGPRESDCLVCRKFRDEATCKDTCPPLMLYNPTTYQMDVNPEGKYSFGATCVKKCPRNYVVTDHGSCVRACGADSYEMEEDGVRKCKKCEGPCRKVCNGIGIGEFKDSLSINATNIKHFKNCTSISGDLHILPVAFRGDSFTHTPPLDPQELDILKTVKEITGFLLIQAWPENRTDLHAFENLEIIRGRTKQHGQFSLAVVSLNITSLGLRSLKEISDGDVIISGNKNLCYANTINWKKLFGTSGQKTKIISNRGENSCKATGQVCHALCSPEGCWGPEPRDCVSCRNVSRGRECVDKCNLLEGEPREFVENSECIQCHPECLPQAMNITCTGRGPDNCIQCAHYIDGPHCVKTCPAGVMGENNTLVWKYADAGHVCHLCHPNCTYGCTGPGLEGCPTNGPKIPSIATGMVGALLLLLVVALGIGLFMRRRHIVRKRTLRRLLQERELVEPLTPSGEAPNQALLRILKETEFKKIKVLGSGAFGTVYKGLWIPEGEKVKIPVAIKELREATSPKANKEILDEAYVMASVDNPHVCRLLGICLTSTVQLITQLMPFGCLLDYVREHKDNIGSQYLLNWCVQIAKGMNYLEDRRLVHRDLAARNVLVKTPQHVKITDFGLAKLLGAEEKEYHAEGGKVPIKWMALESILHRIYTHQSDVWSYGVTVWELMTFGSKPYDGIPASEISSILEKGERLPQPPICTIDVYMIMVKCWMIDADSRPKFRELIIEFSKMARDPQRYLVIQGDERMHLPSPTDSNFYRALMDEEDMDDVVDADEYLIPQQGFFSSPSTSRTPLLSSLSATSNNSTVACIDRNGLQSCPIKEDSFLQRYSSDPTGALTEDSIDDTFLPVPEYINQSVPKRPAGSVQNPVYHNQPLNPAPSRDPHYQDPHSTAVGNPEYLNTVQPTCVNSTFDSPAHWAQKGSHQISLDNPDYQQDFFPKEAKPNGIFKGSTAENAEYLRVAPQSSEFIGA
Test [8] concerns the target Follistatin-related protein 3 (Homo sapiens) (UniProt O95633). Nature of the test: compounds binding follistatin-related protein 3 – biochemical, small-molecule microarray, 635 nm fluorescence, primary screen (AID 1105).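 Note: score merges emission near 667 nm and signal to noise per printed spot across three slides.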 To be noted: FSTL3 binding, higher = more signal.
Test [9] has as its target Dickkopf-related protein 1 (Homo sapiens) (UniProt O94907). Briefly: small molecules binding DKK1 protein – biochemical, small-molecule microarray, 635 nm fluorescence scan, primary screen (AID 1106).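 Note: score merges emission near 667 nm with signal to noise over three replicate slides.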 To be noted: higher = more signal.
The test system of test [10] is Inhibin beta A chain (activin A). Nature of the test: small molecules binding activin A – biochemical, small-molecule microarray, 635 nm fluorescence scan, primary screen (AID 1107).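 Note: mouse activin A protein probed at 4.33 µg/mL on printed slides; score merges bound-protein fluorescence near 667 nm with spot signal-to-noise.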 The following applies: INHBA, higher = more signal.
Test [11] has as its system Human papillomavirus type 1a protein E7 (residues 44-93). Briefly: small molecules binding HPV E7 44-93 – biochemical, small-molecule microarray, residues 44-93, 635 nm fluorescence, primary screen (AID 1108).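 Note: E7 fragment applied at 1 µg/mL in TBST for 1 h at 4 C; score combines spot fluorescence with its signal to noise ratio.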 To be noted: fluorescence 635 nm, higher = more signal.
A short description of test [12]: hepatitis C replication reporter changes, two-sided – Huh7 cells, luciferase reporter, HCV replication inhibitor project, primary screen (AID 1109).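 Note: huh7 hepatoma cells harbouring a luciferase neomycin HCV replicon reporter; luciferase luminescence as measure of HCV replicon replication; test concentration not given here.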 The following applies: Huh7 HCV replicon luciferase reporter, 48 h; higher = more signal.
The target in test [13] is Left-right determination factor 2 (Homo sapiens) (UniProt O00292). Nature of the test: small molecules binding LEFTY2 protein – biochemical, small-molecule microarray, 635 nm fluorescence scan, primary screen (AID 1110). To be noted: higher = more signal.
Chain of Left-right determination factor 2 (Homo sapiens) (O00292 whole entry, looked up): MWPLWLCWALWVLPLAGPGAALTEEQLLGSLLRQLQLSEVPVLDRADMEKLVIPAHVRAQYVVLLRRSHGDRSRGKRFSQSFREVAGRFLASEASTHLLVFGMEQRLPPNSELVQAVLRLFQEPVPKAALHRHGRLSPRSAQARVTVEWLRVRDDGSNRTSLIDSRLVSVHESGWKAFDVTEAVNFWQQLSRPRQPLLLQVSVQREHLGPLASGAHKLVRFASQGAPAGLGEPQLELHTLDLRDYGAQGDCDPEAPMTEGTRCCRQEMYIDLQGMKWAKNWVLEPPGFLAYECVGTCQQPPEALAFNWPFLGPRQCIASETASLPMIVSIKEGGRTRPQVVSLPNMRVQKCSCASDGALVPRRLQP
Test [14] concerns the target Calmodulin-1 (Homo sapiens) (UniProt P0DP23). Briefly: small molecules binding calmodulin-1 with EGTA – biochemical, small-molecule microarray, Cy5-labelled CALM1, profiling panel (AID 1111).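 Note: labelled calmodulin applied in Tris saline Tween buffer holding calcium plus EGTA and DTT.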 To be noted: Cy5-CALM1 binding fluorescence, higher = more signal.
Test [15] has the same target. Nature of the test: small molecules binding Ca-loaded calmodulin-1 – biochemical, small-molecule microarray, Cy5-labelled CALM1, plus calcium, artefact control for SMM control-protein annotation, profiling panel (AID 1112).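 Note: score merges spot fluorescence with signal to noise from triplicate slides.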 The following applies: Cy5-CALM1 binding fluorescence, higher = more signal.
Test [16] can be described thus: probe aWnt5a binding to arrayed compounds – biochemical, biotinylated probe, 635/667 nm fluorescence, primary screen (AID 1113).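 Note: score merges 667 nm fluorescence intensity with signal-to-noise per printed feature.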 To be noted: small-molecule microarray, higher = more signal.
Test [17] can be described thus: probe aShh binding to arrayed compounds – biochemical, biotinylated probe, 635/667 nm fluorescence, primary screen (AID 1114).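 Note: probe is biotin-labelled aShh protein from a stem cell growth factor screen; measures binding of labelled protein to compounds printed on the slide; score merges feature fluorescence at 667 nm with signal-to-noise.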 The following applies: small-molecule microarray, higher = more signal.
A short description of test [18]: probe aNog binding to arrayed compounds – biochemical, biotinylated probe, 635/667 nm fluorescence, primary screen (AID 1115).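 Note: probe is biotinylated aNog protein used at 0.15 µg/mL for 1 h at 4 C; z-score combines 667 nm fluorescence of each spot with its signal to noise.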 To be noted: small-molecule microarray, higher = more signal.
Test [19] addresses Torsin-1A-interacting protein 1 (Homo sapiens) (UniProt Q5JTV8). Nature of the test: compound microarray binding of lysate hLAP1 – cell lysate, small-molecule microarray, COS7 lysate, 635/667 nm fluorescence, primary screen (AID 1116). The following applies: 635 nm fluorescence, higher = more signal.
In test [20] the target is Alpha-bungarotoxin (Bungarus multicinctus) (UniProt P60615). Nature of the test: compounds binding labelled alpha-BTX control protein – biochemical, small-molecule microarray, Alexa647 label, 635/667 nm fluorescence, artefact control for SMM control protein annotation, profiling panel (AID 1117). To be noted: alpha-BTX-A647 binding fluorescence, higher = more signal.
Chain of Alpha-bungarotoxin (Bungarus multicinctus) (P60615 whole entry, looked up): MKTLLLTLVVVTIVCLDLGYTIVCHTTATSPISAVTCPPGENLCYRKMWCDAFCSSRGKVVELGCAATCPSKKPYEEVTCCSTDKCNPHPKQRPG

The source made the active and inactive calls.

Chain of Follistatin-related protein 3 (Homo sapiens) (O95633 whole entry, looked up): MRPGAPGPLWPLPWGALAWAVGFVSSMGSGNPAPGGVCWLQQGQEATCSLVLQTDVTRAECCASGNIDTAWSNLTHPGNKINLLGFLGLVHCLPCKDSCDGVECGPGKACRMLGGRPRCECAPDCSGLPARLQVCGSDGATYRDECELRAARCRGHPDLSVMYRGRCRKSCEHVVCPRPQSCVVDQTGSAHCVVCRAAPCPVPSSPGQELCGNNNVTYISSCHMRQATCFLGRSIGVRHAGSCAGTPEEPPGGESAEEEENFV
Chain of Torsin-1A-interacting protein 1 (Homo sapiens) (Q5JTV8 whole entry, looked up): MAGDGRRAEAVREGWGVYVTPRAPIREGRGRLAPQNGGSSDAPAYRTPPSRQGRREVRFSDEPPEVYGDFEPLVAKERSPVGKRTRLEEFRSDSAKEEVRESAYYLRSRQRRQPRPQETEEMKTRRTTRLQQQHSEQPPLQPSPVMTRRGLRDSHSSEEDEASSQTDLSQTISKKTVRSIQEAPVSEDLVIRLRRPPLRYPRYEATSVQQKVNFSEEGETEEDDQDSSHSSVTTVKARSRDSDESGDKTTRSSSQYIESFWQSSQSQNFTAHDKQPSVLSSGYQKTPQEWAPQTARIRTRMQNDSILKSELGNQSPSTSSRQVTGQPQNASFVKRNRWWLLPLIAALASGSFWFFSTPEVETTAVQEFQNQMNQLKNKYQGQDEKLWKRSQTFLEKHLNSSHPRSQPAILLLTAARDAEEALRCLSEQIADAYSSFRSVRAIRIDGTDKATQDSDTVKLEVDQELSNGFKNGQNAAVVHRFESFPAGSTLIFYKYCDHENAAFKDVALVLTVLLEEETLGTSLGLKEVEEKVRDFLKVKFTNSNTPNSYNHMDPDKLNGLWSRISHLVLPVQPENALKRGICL
Chain of Dickkopf-related protein 1 (Homo sapiens) (O94907 whole entry, looked up): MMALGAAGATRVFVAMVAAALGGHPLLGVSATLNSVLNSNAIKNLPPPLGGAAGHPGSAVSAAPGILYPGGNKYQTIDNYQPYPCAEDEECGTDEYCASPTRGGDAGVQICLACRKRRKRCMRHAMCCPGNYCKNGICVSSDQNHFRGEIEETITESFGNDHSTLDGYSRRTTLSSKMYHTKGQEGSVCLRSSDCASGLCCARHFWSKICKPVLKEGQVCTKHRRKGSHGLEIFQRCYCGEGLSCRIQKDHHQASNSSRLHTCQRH

In the case of `O=C1C[C@]2(c3ccc([N+](=O)[O-])cc3)C(=O)N(CC(F)(F)F)c3cc(CO)ccc3[C@H]2N1CC12CC3CC(CC(C3)C1)C2`, the composite z-score in test [1] was 1.75; in test [2], -0.157; in test [3], 0.115; in test [5], 0.0399; in test [6], 0.284; in test [7], -0.736. Further, the composite z-score is 0.23 in test [8]; 0.301 in [9]; 0.36 in test [10]; 0.193 in test [11]; -0.211 in test [13]; -0.28 in [14]. For the same molecule, the composite z-score in test [15] is -0.285; in test [16], -0.147; in test [17], -0.229; in [18], -0.364; in [19], -0.371; in test [20], 0.224. Moreover, the results for the z-score in test [4] and in test [12] were 0.452 (inactive) and -0.156, respectively.
As to `O=C1N(CCS(=O)(=O)c2ccccc2)c2ccccc2C[C@@]12COC(c1ccc(OCCCO)cc1)=N2`, the composite z-score in test [1] amounted to 1.51; in test [2], 0.957; in test [3], 1.12; in test [5] it was 0.805; in [6] it was 1.32; in test [7] it was 0.432. For the same molecule, the composite z-score was determined as 1.32 in [8]; 0.763 in test [9]; 1.18 in [10]; 1.09 in [11]; 0.428 in test [13]; 0.417 in test [14]. For the same molecule, the composite z-score is 0.445 in test [15]; 0.152 in [16]; 0.0124 in test [17]; 0.69 in test [18]; 0.99 in [19]; -0.103 in test [20]. The z-score in test [4] was -0.651 (inactive); in test [12], -1.49.
Consider `CCOC(=O)C1=CCC(C(C)(C)C)N(S(=O)(=O)c2ccc(C)cc2)C1` (stereo not given), for which the composite z-score in [1] worked out at 0.939; in test [2], 0.368; in test [3] it was 0.108; in test [5], 1.48; in test [6] it was 0.347; in test [7], 1.15. Also, the composite z-score in test [8] came to 1.43; in [9], 1.44; in test [10] it was 0.136; in test [11], 1.46; in [13], 1.37; in test [14], 0.898. The composite z-score was 0.197 in [15]; 0.0561 in test [16]; -0.532 in test [17]; 0.562 in test [18]; 0.944 in test [19]; 1.5 in [20]. Also, the z-score in test [4] is -0.0514 (inactive); in [12], -2.59.
As to `CC(=O)NCCCC[C@@H]1NC(=O)[C@H]2C[C@@H](C(=O)NCCCCCC[N+](C)(C)C)[C@@H](c3cccc(OCCO)c3)N2C1=O`, the composite z-score is 1.44 in [1]; -0.104 in test [2]; -0.207 in test [3]; 1.17 in [5]; 0.917 in test [6]; 0.848 in test [7]. Also, the composite z-score in test [8] was 1.58; in test [9], 1.85; in [10], 0.695; in [11], 1.1; in test [13] it was 1.02; in [14] it was 0.0227. For the same molecule, the composite z-score in test [15] was -0.34; in [16], -0.0792; in test [17], -0.0709; in [18], 0.019; in test [19], 0.595; in test [20], 2.04. Moreover, the figures for the z-score in test [4] and in test [12] were -1.6 (inactive) and -0.0914, respectively.
Take `NC(=O)NCC#Cc1ccc2c(c1)[C@]1(C(=O)N2)[C@H](C(=O)NC[C@H](O)c2ccccc2)[C@H]2C(=O)O[C@H](c3ccccc3)[C@H](c3ccccc3)N2[C@@H]1c1ccc(O)cc1`: the composite z-score in [1] was 1.23; in test [2], 0.0166; in [3], -0.249; in [5], 0.893; in [6], 0.664; in test [7] it was 0.575. For the same molecule, the composite z-score in [8] came to 0.553; in test [9] it was 0.314; in test [10] it was 1.72; in test [11], 1.38; in test [13], 0.691; in test [14] it was 2. Also, the composite z-score in [15] is 0.916; in test [16], 0.551; in test [17], 0.456; in test [18], 0.921; in test [19] it was 1.45; in test [20] it was 2.19. Moreover, the results for the z-score in test [4] and in [12] were 0.37 (inactive) and -0.257, respectively.
